Test results from the supplement of paper PMC11732987, “Enantioselective OTUD7B fragment discovery through chemoproteomics screening and high-throughput optimisation” (Communications Chemistry, 2025).

Assays:
Assay in all cases: log2 ratio of Biotin-Ahx-Ub-VS probe labelling (fragment/DMSO); higher = less target engagement (more negative = stronger competition), active = hit call of the paper (q ≤ 0.05, log2 ratio ≤ -1)
Conditions in all cases: compound concentration: 200 uM; treatment time: 3 h
[1] = molecular target: T1, USP42 (UniProt Q9H9J4)
T1 sequence (whole entry): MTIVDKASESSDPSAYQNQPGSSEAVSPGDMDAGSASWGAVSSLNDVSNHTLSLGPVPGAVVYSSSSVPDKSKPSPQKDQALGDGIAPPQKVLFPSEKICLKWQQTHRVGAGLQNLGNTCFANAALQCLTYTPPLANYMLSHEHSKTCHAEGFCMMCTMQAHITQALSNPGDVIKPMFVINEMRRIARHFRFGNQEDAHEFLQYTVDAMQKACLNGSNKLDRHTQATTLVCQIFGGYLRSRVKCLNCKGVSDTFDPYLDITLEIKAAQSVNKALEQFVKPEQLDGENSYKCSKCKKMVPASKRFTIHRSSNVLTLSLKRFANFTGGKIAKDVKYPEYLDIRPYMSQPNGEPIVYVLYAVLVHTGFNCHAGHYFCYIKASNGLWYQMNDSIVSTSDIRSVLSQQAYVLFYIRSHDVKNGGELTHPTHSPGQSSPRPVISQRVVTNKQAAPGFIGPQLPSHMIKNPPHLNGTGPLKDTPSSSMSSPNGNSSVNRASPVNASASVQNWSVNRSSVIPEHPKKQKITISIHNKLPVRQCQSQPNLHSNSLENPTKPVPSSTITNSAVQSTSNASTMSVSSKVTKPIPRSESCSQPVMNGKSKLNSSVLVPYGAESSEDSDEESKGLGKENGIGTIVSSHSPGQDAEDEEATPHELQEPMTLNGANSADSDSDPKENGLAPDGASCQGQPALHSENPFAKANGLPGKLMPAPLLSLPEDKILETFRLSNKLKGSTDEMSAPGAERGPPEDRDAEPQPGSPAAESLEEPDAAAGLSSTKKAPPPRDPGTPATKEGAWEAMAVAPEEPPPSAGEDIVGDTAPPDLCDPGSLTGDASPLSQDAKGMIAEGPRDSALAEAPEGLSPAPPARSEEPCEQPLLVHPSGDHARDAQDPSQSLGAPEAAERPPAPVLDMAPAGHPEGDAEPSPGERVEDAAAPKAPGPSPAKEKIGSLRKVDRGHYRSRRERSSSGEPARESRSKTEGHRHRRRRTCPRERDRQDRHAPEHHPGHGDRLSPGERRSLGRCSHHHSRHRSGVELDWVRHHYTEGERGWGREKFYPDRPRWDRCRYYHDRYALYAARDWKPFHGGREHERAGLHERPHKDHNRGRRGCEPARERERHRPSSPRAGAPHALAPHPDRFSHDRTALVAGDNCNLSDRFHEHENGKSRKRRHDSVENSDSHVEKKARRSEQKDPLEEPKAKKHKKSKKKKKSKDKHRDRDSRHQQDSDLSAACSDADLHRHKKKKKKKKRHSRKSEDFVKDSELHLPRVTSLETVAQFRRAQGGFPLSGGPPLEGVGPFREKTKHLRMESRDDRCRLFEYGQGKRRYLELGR
Outline: (§1)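 Each value is an average log2 ratio of fragment to vehicle, tested by unpaired t-test. The underlying Spectronaut label-free quantities were global-median-normalised, and only proteins with ≥2 unique peptides were included. Triplicate HEK293T lysate samples (495 µg) were exposed to fragment at 200 µM or vehicle for 3 h, then to Biotin-Ahx-Ub-VS at 0.5 µM final for 1 h, before NeutrAvidin enrichment of labelled DUBs, LysC and trypsin digestion, and diaPASEF LC-MS/MS.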

[2] = molecular target: USP46 (UniProt P62068)
Sequence of USP46 (P62068 whole entry): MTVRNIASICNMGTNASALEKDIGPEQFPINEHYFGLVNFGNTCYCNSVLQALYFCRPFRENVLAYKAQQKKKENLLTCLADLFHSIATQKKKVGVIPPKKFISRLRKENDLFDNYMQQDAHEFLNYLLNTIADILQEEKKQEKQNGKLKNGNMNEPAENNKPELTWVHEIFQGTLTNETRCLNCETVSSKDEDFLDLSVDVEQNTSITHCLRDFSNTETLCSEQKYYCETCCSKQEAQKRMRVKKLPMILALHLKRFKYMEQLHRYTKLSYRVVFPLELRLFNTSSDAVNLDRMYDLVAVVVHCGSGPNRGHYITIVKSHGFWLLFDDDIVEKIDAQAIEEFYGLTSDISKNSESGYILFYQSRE
Outline: as §1

[3] = molecular target: T2, USP47 (UniProt Q96K76)
T2 sequence (whole entry): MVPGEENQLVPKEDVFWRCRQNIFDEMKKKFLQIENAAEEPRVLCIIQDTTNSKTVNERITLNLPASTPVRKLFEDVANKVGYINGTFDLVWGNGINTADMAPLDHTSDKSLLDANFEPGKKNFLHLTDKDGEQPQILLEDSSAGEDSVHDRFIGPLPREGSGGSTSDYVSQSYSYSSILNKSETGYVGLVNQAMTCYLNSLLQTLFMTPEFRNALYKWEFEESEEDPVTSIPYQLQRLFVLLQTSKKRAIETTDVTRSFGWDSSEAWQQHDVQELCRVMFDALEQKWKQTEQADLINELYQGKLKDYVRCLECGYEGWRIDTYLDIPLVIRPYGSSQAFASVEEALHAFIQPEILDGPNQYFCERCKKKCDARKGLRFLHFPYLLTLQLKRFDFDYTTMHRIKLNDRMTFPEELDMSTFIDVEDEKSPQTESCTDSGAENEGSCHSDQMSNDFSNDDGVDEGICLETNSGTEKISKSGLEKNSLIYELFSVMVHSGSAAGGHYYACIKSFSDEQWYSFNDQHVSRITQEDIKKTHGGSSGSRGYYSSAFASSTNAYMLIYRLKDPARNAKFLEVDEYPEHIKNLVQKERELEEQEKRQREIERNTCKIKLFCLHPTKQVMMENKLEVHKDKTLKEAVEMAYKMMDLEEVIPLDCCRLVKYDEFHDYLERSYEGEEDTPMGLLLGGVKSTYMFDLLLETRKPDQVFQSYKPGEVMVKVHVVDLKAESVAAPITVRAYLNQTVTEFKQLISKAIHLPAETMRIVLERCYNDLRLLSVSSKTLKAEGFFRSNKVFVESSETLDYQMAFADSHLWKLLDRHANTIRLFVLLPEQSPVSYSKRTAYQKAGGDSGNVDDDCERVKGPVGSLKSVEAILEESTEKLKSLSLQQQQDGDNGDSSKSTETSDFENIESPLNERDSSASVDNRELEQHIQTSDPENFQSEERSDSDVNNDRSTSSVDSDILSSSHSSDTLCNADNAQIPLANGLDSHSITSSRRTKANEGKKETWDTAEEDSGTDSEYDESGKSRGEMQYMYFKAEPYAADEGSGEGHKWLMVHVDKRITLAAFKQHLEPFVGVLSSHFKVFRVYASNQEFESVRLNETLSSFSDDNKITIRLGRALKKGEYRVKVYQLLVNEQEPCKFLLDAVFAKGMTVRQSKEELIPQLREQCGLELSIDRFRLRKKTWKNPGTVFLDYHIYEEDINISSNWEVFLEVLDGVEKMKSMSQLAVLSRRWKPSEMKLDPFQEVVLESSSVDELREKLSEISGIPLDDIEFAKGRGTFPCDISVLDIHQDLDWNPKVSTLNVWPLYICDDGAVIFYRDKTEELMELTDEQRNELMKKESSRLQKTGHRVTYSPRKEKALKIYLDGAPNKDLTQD
Outline: as §1

[4] = molecular target: T3, USP48 (UniProt Q86UV5)
T3 sequence (whole entry): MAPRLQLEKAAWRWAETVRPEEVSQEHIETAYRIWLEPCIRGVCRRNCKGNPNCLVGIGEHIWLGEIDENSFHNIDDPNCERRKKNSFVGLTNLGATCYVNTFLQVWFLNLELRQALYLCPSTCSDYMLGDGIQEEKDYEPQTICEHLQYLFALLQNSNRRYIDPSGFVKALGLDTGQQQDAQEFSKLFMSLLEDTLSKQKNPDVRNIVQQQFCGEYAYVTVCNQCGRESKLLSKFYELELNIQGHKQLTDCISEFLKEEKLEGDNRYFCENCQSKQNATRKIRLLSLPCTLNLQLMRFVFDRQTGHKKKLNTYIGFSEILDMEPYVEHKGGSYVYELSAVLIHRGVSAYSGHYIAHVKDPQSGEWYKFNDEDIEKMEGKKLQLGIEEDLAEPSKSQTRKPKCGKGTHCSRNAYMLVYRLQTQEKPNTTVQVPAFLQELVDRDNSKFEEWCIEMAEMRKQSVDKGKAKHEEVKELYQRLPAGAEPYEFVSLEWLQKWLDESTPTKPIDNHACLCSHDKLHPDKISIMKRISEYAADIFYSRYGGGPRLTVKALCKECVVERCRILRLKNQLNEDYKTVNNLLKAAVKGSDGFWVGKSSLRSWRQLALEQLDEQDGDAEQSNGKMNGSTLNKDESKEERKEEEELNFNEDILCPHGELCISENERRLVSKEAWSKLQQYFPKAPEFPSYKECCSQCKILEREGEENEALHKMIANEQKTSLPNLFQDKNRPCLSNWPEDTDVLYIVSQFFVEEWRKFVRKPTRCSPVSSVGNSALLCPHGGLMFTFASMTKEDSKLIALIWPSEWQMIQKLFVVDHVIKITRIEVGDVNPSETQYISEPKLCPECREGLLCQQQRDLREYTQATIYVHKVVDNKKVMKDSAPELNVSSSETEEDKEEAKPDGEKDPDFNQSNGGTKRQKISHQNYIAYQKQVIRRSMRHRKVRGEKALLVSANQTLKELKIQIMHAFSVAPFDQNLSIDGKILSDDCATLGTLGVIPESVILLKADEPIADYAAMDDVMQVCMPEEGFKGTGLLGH
Outline: as §1

[5] = molecular target: T4, USP5 (UniProt P45974)
T4 sequence (whole entry): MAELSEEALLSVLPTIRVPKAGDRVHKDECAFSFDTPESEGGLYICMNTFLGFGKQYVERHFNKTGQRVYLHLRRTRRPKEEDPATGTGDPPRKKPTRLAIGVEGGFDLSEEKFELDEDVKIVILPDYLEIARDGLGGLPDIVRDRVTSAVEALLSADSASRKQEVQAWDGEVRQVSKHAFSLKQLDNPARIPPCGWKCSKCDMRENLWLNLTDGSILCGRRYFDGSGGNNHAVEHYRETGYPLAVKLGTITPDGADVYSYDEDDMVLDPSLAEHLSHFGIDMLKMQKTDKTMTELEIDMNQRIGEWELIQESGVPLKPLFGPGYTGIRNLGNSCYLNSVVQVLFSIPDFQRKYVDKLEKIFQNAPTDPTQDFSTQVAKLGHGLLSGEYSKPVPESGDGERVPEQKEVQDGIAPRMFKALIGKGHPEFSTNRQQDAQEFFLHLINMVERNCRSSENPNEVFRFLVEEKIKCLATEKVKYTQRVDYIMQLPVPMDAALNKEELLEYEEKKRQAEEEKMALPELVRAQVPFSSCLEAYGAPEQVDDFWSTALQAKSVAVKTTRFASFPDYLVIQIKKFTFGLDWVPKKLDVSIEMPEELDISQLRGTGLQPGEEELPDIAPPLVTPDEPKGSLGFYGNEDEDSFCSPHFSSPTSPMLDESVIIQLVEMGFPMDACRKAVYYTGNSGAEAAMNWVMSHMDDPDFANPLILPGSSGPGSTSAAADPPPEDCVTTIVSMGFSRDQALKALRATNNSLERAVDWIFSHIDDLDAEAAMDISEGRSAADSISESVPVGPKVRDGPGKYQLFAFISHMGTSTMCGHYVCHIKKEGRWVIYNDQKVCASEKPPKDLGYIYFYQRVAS
Outline: as §1

[6] = molecular target: USP54 (UniProt Q70EL1)
Outline: as §1

[7] = molecular target: USP7 (UniProt Q93009)
Sequence of USP7 (Q93009 whole entry, looked up): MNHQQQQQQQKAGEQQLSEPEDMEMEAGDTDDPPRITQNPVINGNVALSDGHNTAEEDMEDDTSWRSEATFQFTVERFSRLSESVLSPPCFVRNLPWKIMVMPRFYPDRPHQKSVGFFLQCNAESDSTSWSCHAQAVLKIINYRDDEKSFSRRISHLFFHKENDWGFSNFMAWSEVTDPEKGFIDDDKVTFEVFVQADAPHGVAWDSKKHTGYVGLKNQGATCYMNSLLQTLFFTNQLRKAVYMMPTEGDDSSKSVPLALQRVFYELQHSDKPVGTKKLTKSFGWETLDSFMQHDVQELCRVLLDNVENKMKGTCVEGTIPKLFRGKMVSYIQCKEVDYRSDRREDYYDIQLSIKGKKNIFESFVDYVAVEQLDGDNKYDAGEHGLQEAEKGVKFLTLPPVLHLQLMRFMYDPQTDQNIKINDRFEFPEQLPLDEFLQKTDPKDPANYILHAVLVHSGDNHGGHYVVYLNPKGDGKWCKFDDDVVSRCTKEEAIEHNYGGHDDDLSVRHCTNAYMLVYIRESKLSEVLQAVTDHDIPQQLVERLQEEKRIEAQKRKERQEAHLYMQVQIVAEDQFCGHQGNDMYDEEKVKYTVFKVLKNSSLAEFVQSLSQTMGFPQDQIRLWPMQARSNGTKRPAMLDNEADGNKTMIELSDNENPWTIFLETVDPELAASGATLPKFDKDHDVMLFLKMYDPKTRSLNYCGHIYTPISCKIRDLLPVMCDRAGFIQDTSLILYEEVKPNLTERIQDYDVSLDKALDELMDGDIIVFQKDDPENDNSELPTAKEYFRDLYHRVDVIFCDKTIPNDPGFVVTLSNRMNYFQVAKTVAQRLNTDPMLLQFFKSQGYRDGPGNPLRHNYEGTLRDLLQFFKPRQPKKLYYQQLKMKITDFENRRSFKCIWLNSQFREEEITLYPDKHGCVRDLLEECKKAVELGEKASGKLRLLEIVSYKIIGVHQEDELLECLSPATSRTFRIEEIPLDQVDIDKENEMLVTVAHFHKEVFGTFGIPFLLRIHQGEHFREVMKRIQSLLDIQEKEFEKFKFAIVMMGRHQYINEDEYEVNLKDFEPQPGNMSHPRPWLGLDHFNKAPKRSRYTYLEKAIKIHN
Outline: as §1

[8] = molecular target: T5, USP8 (UniProt P40818)
T5 sequence (whole entry): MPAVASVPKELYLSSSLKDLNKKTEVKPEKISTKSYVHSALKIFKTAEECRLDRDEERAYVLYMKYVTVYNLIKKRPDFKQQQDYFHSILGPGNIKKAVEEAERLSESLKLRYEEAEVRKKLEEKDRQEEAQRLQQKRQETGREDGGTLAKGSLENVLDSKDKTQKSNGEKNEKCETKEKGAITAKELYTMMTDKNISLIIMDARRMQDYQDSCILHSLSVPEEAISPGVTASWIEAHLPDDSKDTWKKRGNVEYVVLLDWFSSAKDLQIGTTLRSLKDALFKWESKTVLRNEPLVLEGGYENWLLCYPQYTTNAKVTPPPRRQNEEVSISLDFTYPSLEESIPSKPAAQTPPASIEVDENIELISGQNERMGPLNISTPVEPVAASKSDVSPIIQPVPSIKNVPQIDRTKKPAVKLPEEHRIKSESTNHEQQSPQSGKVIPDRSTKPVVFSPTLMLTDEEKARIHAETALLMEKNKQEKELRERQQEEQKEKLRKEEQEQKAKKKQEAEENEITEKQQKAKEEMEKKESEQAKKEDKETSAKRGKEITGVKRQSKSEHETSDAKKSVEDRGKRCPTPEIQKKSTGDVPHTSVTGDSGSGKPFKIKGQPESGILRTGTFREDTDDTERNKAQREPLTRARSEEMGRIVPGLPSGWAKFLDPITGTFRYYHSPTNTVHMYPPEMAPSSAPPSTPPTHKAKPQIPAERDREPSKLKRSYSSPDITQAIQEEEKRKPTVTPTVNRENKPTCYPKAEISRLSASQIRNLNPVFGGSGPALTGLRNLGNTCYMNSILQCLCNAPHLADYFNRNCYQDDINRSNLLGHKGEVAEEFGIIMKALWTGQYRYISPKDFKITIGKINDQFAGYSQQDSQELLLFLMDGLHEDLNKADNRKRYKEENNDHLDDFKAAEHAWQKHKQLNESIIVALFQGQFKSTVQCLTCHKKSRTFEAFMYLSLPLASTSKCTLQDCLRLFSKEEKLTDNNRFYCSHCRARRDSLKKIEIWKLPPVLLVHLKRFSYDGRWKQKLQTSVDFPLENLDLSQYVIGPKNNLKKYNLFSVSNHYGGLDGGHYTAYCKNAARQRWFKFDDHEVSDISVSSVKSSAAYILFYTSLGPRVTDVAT
Outline: as §1

[9] = molecular target: USP9X (UniProt Q93008)
Sequence of USP9X (Q93008 whole entry): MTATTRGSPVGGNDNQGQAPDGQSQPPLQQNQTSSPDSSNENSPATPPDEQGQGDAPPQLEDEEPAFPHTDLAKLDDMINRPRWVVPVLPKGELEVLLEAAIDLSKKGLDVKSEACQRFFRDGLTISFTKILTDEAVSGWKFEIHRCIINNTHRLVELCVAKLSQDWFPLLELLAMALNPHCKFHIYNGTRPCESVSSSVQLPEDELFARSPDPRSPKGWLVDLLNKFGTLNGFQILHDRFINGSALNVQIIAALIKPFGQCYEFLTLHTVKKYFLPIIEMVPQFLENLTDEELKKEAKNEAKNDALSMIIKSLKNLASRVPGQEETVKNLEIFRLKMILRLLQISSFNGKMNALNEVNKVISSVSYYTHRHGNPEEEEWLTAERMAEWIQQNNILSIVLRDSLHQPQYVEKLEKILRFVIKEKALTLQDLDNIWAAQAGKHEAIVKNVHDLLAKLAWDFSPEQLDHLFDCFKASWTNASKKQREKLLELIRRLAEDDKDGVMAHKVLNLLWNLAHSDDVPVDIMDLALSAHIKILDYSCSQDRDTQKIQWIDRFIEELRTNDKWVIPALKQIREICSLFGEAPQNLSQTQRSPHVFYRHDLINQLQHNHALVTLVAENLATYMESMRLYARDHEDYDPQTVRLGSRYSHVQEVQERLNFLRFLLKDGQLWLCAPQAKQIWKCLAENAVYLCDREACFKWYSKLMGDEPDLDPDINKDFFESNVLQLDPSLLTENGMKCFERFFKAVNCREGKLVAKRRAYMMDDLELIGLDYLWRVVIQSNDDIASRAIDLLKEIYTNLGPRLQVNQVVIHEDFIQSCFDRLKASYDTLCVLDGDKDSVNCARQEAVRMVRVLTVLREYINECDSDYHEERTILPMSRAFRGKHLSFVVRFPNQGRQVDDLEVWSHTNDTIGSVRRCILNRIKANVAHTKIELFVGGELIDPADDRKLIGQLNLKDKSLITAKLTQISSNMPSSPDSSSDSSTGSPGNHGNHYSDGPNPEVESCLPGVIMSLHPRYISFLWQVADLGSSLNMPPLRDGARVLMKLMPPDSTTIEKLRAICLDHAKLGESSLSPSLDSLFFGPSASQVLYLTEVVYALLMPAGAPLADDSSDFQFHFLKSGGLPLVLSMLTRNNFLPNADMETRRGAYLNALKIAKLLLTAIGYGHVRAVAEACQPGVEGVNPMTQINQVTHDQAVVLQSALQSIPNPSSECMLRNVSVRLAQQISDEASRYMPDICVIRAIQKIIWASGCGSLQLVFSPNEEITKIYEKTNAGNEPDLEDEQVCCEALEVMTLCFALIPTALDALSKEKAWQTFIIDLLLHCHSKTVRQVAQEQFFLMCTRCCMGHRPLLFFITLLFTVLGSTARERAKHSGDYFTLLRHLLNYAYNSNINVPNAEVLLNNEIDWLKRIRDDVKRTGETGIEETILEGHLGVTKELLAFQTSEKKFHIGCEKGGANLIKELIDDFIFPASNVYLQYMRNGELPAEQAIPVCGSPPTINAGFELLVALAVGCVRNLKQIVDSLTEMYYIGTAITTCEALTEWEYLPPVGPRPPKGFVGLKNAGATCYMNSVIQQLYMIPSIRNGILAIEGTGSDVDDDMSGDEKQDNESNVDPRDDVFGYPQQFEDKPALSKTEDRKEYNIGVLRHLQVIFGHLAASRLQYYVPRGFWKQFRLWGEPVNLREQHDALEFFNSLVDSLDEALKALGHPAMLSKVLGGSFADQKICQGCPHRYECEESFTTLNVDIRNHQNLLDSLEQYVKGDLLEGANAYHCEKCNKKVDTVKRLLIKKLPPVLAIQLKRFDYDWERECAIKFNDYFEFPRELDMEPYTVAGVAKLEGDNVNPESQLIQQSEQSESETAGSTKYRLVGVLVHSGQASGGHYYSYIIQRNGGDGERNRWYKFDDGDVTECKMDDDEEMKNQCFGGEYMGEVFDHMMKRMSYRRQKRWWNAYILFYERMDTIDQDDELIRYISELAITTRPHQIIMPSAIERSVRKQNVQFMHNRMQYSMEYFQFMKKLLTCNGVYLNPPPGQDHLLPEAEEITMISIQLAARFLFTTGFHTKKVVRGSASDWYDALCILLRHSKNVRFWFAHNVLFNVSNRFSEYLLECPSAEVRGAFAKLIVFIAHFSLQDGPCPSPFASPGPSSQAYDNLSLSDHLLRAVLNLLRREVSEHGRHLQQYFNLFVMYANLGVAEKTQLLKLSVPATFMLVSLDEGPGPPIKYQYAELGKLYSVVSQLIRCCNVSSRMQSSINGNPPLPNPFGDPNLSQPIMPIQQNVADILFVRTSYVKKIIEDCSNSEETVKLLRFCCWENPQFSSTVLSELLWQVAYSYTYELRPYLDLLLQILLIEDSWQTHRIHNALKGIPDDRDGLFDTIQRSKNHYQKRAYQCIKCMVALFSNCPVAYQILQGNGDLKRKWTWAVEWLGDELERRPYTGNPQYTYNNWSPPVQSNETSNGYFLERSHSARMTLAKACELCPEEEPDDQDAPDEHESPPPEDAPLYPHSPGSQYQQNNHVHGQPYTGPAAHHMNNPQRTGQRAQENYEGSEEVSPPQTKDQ
Outline: as §1

[10] = molecular target: UniProt O00487
Sequence of UniProt O00487 (O00487 whole entry): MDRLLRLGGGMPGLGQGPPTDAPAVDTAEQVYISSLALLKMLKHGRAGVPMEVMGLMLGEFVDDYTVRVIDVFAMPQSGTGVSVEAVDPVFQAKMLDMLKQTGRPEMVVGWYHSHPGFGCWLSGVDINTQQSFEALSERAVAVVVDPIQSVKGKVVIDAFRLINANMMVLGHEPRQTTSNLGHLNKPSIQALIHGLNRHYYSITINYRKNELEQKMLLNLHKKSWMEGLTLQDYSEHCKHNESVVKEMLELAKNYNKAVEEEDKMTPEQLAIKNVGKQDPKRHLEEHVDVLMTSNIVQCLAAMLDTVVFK
Outline: as §1

Measured: log2 ratio of Biotin-Ahx-Ub-VS probe labelling

NC(=O)C1CCCN(C(=O)CCl)C1 (stereo not given)
inactive: [1] -0.105 | [2] 0.15 | [3] -0.831 | [4] -0.259 | [5] -0.0828 | [6] 0.785 | [7] -0.0546 | [8] -0.122 | [9] -0.029 | [10] -0.0923
